Screening results: PubChem BioAssay, National Center for Advancing Translational Sciences (NCATS)
IL-1B inflam inh – inhibitors of inflammasome signaling (IL-1 beta secretion) | THP-1 LPS/ATP IL-1B secretion, AlphaLISA, 16 h; hits give low values | activity change, % at 57.5 µM | 360,000 compounds, 4.7% hits | AID 743279; in the data active means activity change below about -50%; inconclusive means mostly about -30% to -49%
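THP-1 cells pretreated 1 hr with compounds (up to 57.5 uM final), then stimulated with LPS (250 ng/mL final) plus ATP (1.25 mM final); secreted IL-1B measured by AlphaLISA after 16 hr, decreased signal indicating inhibition.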
TDP1 cell CPT – growth inhibition of DT40 Tdp1-/-;hTDP1 cells with camptothecin (screen for TDP1 inhibitors) | AID 686979 | Potency, µM (titrated, usually from 46.2 µM), without a hit: at the highest dose activity change, negative = growth inhibition, most hits filed as inhibitors | 420,000 compounds, 12% hits | chicken DT40 Tdp1-/-;hTDP1 cells + 20 nM CPT, ATP luminescence, 48 h; further: potency means the concentration at half of the fitted maximal effect; nearly all actives have a fitted effect of over 55% in size
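Cell growth measured by CellTiter-Glo luminescence after a minimum 48 h, 37 C compound exposure with 20 nM CPT in Tdp1-knockout DT40 cells stably expressing hTDP1, seeded 400/well; qHTS titration format.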
TDP1 cell noCPT – qHTS for Inhibitors of human tyrosyl-DNA phosphodiesterase 1 (TDP1): qHTS in cells in absence of CPT | DT40 Tdp1-/- hTDP1 cells, no CPT, ATP luminescence, 48 h | Potency, µM (highest dose often 46.2 µM), for the others: top-dose activity change, negative = growth inhibition, usual class: inhibitors | 420,000 compounds, 15% hits; further: potency means the concentration at half of the fitted maximal effect; nearly all actives have a fitted effect of over 55% in size
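Compound effects on proliferation are scored in DT40 Tdp1-/-;hTDP1 cells in the absence of CPT. ATP levels (CellTiter-Glo luminescence) are recorded after a ≥48 hr, 37 °C incubation.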
HT1080NT lethal – kills 2HG-producing HT-1080-NT fibrosarcoma cells; HT-1080-NT fibrosarcoma viability, CellTiter-Glo ATP luminescence, 48 h; Potency, µM (highest dose often 46.1 µM), without a hit: top-dose activity, negative = less viability, hits mostly cytotoxic; 360,000 compounds, 1.6% hits;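 further: NT is the 2HG producing partner of a matched IDH1 knockdown line; potency means the concentration at half of the fitted maximal effect; 0% = DMSO-treated cells and -100% = media-only wells without cells; nearly all actives have a fitted effect of over 55% in size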
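Luminescent CellTiter-Glo readout after 48 hours of compound exposure at 37 degrees C defined viability of HT-1080-NT cells. Activity was normalized to DMSO wells and cell-free media wells; concentration-response curves were fitted and assigned curve classes.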
HT1080 IDH1KD tx – HT-1080 IDH1 knockdown cell toxicity (counter line); HT-1080 IDH1 knockdown viability, ATP luminescence, 48 h; Potency, µM (series often up to 46.1 µM), inactives show at the top dose activity, negative = toxicity, most hits filed as cytotoxic; 360,000 compounds, 2% hits;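 further: potency means the concentration at half of the fitted maximal effect; 0% = DMSO wells and -100% = cell-free medium wells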
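Assay cells: HT-1080 with IDH1 knockdown, 750 per well, RPMI/5% FBS. Exposure: 48 h at 37 °C following 2 h pre-incubation. Read: CellTiter-Glo luminescence; fitted concentration-response, curve class assigned.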
Active calls of the source: *; i = inactive; ? = inconclusive; . = no result shown. Compounds with a hit are over-represented: about 19% of the library has one in this group of screens. Unless noted, the call rests on the fitted dose curve; in most records, active means well fitted curve in the direction sought with a large enough effect; inconclusive means small, poorly fitted or top-dose-only effect, or another doubt; inactive means no such curve, though single readings can be large; an effect the other way counts as inactive or inconclusive. Unless noted, on the % scale 0 is the no-effect control and ±100 the full control effect.

SMILES	IL-1B inflam inh	TDP1 cell CPT	TDP1 cell noCPT	HT1080NT lethal	HT1080 IDH1KD tx
Cc1cccc(C)c1NC(=O)CCCSc1nnc(-c2ccc(F)cc2)n1-c1ccccc1	-19	?	?	6%	1%
O=C(CCS(=O)(=O)c1cc(Br)cc2c1N(C(=O)C1CC1)CC2)NCc1ccco1	-20	-23%	?	11%	8%
CCOC(=O)C1CCCN(C(=O)c2cc(-c3ccc(F)cc3)nc3ccccc23)C1 (centres undefined)	-14	?	15µM*	?	-9%
C=CCn1c(C)cc(C(=O)CSc2nc3ccccc3[nH]2)c1C	-65*	21µM*	9.2µM*	4%	?
COc1ccc(CN2C[C@H]3CON(C)[C@H]3C[C@H]2c2ccc(-c3ccccc3)cc2)cc1	-2	?	?	-16%	-18%
CCOC(=O)c1c(NC(C)=O)sc2c1CCN(Cc1ccccc1)C2	0	?	?	1%	-10%
CCNC(=S)NN(c1ccccc1)c1ccccc1	5	-11%	-7%	4%	6%
COc1ccc(C(=O)N(Cc2ccccc2)c2cccc(C)c2)cc1	13	15µM*	?	-21%	-17%
Cc1ccc(-c2c(C(=O)N/N=C/C3CC=CCC3)nnn2-c2nonc2N)cc1 (centres undefined)	3	-3%	?	1%	0%
COc1ccccc1N1C(=O)CC(Sc2n[nH]c(-c3cccc(C)c3)n2)C1=O (centres undefined)	i	2.1µM*	2.1µM*	?	-26%
CCOc1ccc(-c2nnc(SCc3nnc(-c4ccccc4)o3)n2-c2ccccc2F)cc1	-4	16µM*	23µM*	2%	-3%
Nc1c(-c2nc(-c3cccs3)no2)nnn1-c1ccc(Cl)cc1	.	1%	-1%	.	.
CCCCn1nc(C(=O)N(CC(C)C)c2c(N)n(CCCC)c(=O)[nH]c2=O)c2ccccc2c1=O	-5	-5%	-18%	8%	8%
COc1ccc(S(=O)(=O)NCC2CCCN(C(=O)CC3CCCC3)C2)cc1 (centres undefined)	-7	-57%	?	-3%	?
CC(=O)N1c2ccc(S(=O)(=O)NCCC(=O)NCCc3ccc(Cl)cc3)cc2CC1C (centres undefined)	16	16µM*	?	-17%	-10%
O=C(O)C(Cc1ccccc1)N=C(NS(=O)(=O)c1ccccc1)c1ccccc1 (centres undefined)	17	15%	-9%	-10%	2%
CCc1nc2oc3ccc(C)cc3c(=O)c2cc1C(=O)OC	-6	-4%	?	26%	23%
COc1cc(-c2cnc3c(NC=O)cc(-c4ccc(C)cc4)cn23)cc(OC)c1OC	112	0.16µM*	0.1µM*	?	?
CCCCN(C(=O)c1ccc(Cl)c([N+](=O)[O-])c1)c1c(N)n(CCC)c(=O)[nH]c1=O	0	5%	-2%	13%	17%
COc1ccc(NC(=O)CSc2nnc(NC(=O)c3ccccc3C(=O)O)s2)cc1	-10	26µM*	?	-7%	-6%
N#C/C(=C\c1c(Oc2ccc(Cl)cc2)nc2ccccn2c1=O)C(=O)NC1CCS(=O)(=O)C1 (centres undefined)	-100*	-14%	?	-13%	?
CSc1nc(C(=O)N2CCCC(N3CCN(c4ccccc4C)CC3)C2)cs1 (centres undefined)	5	21µM*	18µM*	-19%	-4%
CCN(CC)CCCNC(=S)N1CCN(c2nc(-c3ccc(F)cc3)cs2)CC1	-58*	15µM*	6.5µM*	21µM*	8.2µM*
CCC(CC)C(C(=O)NCc1ccccc1)N(C)Cc1ccc(Cl)c(Cl)c1 (centres undefined)	-10	21µM*	15µM*	?	?
Cc1cc(C)cc(OCC(=O)N2CCC(c3nc4ccccc4o3)CC2)c1	.	?	16µM*	.	.
SMILES	IL-1B inflam inh	TDP1 cell CPT	TDP1 cell noCPT	HT1080NT lethal	HT1080 IDH1KD tx
CC(=O)Nc1c(Cl)c(Cl)c2c(c1Cl)C(=O)c1cc(Cl)ccc1-2	2	?	?	3%	16%
CN(C)S(=O)(=O)c1cccc(NC(=O)CSc2nnnn2-c2ccccc2)c1	-2	15µM*	23µM*	?	-3%
CCCCCc1c(-c2cccc(Cl)c2)ncn1CCc1ccccc1OC	0	23µM*	23µM*	-18%	-15%
COc1ccccc1N1CCN(C(=O)CSc2ncnc3scc(-c4ccccc4)c23)CC1	-16	?	16µM*	-8%	-14%
O=C(Nc1cc(Cl)ncn1)c1ccccc1	-63*	18%	14%	-1%	1%
CC(C)c1ccc(CC(=O)N2CCC2(C)C(=O)Nc2cnc3ccccc3c2)cc1 (centres undefined)	-20	16µM*	?	?	?
CCCOc1ccccc1C(=O)N1CCNC(=O)C1CC(=O)OC(C)C (centres undefined)	19	28%	8%	18%	10%
O=C(Nc1ccc(Br)cc1F)c1ccc2nsnc2c1	4	?	8.2µM*	-1%	2%
O=C(COC(=O)Cn1cnc2ccccc2c1=O)Nc1ccccc1Sc1ccc(Cl)cc1	0	13µM*	26µM*	-2%	-1%
O=CN1CCN(C=O)C(O)C1O (centres undefined)	-3	-2%	3%	7%	17%
COc1cc(C(=O)Nc2sc3c(c2C(=O)O)CCC(C)C3)cc(OC)c1OC (centres undefined)	6	-27%	-12%	-15%	-16%
CCc1nn(C(C)C(=O)N2CCN(c3ccc(OC)cc3)CC2)c(=O)c2cc3occc3n12 (centres undefined)	22	4.6µM*	7.3µM*	-26%	?
CCOC(=O)c1ccc(NC(=O)CC2OCCN(CC)C2=O)cc1 (centres undefined)	3	18µM*	13µM*	-5%	9%
CC(C)(C)NCC(O)c1ccc(O)c(CO)n1 (centres undefined)	.	3%	-4%	.	.
CCOC(=O)C1(Cc2ccc(OC)cc2)CCN(C(=O)c2cccc3nccnc23)CC1	26	-15%	-20%	-3%	-2%
CN(CCO)C(=O)c1cn(C2CCN(Cc3cccc(C(F)(F)F)c3)CC2)nn1	.	9%	-18%	.	.
COc1ccccc1C(=O)NCCc1nc2ccccc2[nH]1	-9	-4%	-25%	12%	19%
COc1ccccc1CC(=O)Nc1ccc(-c2noc(COc3cccc(C)c3C)n2)cc1	-8	18µM*	13µM*	1%	-6%
Cc1ccc(NC(=O)C(Cc2ccccc2)NC(=O)OCc2ccccc2)cc1C (centres undefined)	14	?	23µM*	-12%	-5%
O=C(Nc1ccc(Br)cc1)C1CCCN(S(=O)(=O)c2cccnc2)C1 (centres undefined)	7	23µM*	26µM*	-3%	-1%
CCOC(=O)N1CCc2c(sc3c2c(=O)n(-c2ccc(CC)cc2)c(=O)n3Cc2cc(C)ccc2C)C1	.	-7%	-7%	.	.
O=C(NCCC1=CCCCC1)c1ccc2c(c1)N(Cc1ccccc1)C(=O)CS2	?	?	21µM*	?	-24%
